# Screens deposited in PubChem by several laboratories.
# Rows were chosen to be rich in hits. Some 0.78% of all compounds tested hit in one or more screens of this group.
# Yeast superoxide = caloric restriction mimetics inhibiting age-related superoxide in yeast. S. cerevisiae aged cells, superoxide DHE fluorescence; active compounds read low. 330,000 tested, 0.18% active. superoxide response (% of plate mean), % at 10 µM;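 active = superoxide response under a set limit, about three screen SD below normal, cut at about 65% in these data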;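 also: yeast aged for seven days with compound at 30 °C before DHE staining; 100% = average MFI of all compound-treated wells on the plate with controls excluded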
# V-ATPase pH = regulators of yeast V-ATPase proton transport. S. cerevisiae, pHLuorin cytosolic pH fluorescence. response, % at 10 µM. 350,000 tested, 0.37% active. AID 504577; in the data active = response mostly above about 7.3%, no sharp cut-off; inactive = mostly below about 5.4%; also: actives read high
# PKA-R2B activ = activators of human PKA-R2B complex; P22694+P31323; 340,000 tested, 0.079% active; AID 504700; activation, % at 11.4 µM; PKA-R2B holoenzyme dissociation, Cy5-IP20 fluorescence polarization; R2B truncated from residue 108, S112A mutant; 0% DMSO only, 100% 113 µM cGMP;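 active = activation above a cutoff set at the mean over all compounds plus 3 SD, cut at about 18% in these data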;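 also: higher means more holoenzyme dissociation and a rise in polarization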
# Target sequence (P31323 whole entry, looked up, other chains not shown, the tested form may be a part): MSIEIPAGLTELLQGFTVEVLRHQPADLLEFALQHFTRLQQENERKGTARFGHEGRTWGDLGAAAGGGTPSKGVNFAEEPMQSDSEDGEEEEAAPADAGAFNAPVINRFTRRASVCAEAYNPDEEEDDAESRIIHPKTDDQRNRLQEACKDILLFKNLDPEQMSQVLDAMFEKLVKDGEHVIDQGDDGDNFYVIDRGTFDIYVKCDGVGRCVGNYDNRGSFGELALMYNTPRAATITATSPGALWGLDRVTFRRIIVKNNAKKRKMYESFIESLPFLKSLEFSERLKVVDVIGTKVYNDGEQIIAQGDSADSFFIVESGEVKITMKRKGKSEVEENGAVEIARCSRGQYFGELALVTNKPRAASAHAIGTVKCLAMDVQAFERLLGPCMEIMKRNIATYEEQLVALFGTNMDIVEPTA
# PolyA inh = blocks polyadenylation in yeast reporter cells. S. cerevisiae SKY197-pL101 polyadenylation reporter, beta-gal luminescence; efflux-impaired pdr1/pdr3 knockout yeast; score 100 = 6 SD above DMSO. activity score, % at 12 µM. 300,000 tested, 0.02% active;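 active = lowest replicate activity score at least 50, where 100 means six control SD above control mean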;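 also: yeast exposed to compound for 9 h at 30 °C; higher score means more reporter readthrough which indicates perturbed polyadenylation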
# JMJD2C inh = inhibitors of human GASC-1 (JMJD2C) demethylase; 330,000 tested, 0.069% active; GST-JMJD2C(1-420) H3K9me3 demethylation, DELFIA europium; Q9H3R0; inhibition, % at 2.35 µM;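 active = more than half of a compound's replicate wells show inhibition beyond 50%, single wells judged on their own value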;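 also: signal counts dimethyl H3K9 product captured on neutravidin plate; 0% = median of DMSO wells and 100% = 0.3 times that DMSO median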
# PKA-R1A activ = PKA-R1A complex activation; activation, % at 11.4 µM; 340,000 tested, 0.083% active; PKA-R1A dissociation, Cy5-IP20 fluorescence polarization; scaled: DMSO 0%, 113 µM cGMP 100%;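 active = percent activation above the mean of all tested compounds plus 3 SD, cut at about 19% in these data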;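 also: higher means more PKAc released from R1A so a rise in polarization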
# R2B FP artifact = counter-screen for PKA-R2B activators: fluorescence polarization artifacts | AID 504796 | shares compounds with PKA-R2B activ | FP artifact counterscreen | activation, % at 11.4 µM | 270 tested, 6% active; in the data active = activation above about 20%;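 also: Cy5 labelled IP20 peptide probe with compound but no PKA protein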
# PKA-R2B confirm = PKA-R2B complex activation, confirmation | shares compounds with PKA-R2B activ | fluorescence polarization | activation, % at 11.4 µM | 270 tested, 9% active; in the data active = activation above about 19%
# Target sequence (P31323 whole entry, looked up): as the sequence (P31323 whole entry, looked up, other chains not shown, the tested form may be a part) above
# * = called active by the depositor; i = inactive; · = no result given; + = active, no number.
SMILES,Yeast superoxide,V-ATPase pH,PKA-R2B activ,PolyA inh,JMJD2C inh,PKA-R1A activ,R2B FP artifact,PKA-R2B confirm
COc1ccc(CN2CCN(Cc3ccc4ccccc4c3)CC2)cc1OC,109.7,-0.8,23.5*,8.1,-2.7,-8.6,-1.9,-5.0
O=[N+]([O-])c1cccc(CON=Cc2cc(Cl)ccc2O)c1,·,1.6,-6.3,·,·,-2.6,·,·
CCOC(=O)C1CCN(C2=NC(=O)/C(=C/c3ccc(Cl)cc3)S2)CC1,119.8,-0.8,-5.3,1.4,-6.7,-1.0,·,·
O=C(CSC1=NS(=O)(=O)c2ccccc21)Nc1ccccc1,68.5,1.6,5.9,-9.1,1.1,4.7,·,·
O=C(CCN1C(=O)S/C(=C\c2ccc(F)cc2)C1=O)Nc1ccc(O)cc1C(=O)O,112.2,-0.5,-7.6,6.3,17.1,-8.6,·,·
Cc1cc(NC(=O)CSc2nc3c(C)cccc3cc2C)no1,100.3,0.9,5.2,-8.4,-10.6,-0.5,·,·
CCn1c(SCc2nc3scc(-c4ccccc4)c3c(=O)[nH]2)nnc1-c1ccc(Cl)cc1,107.3,4.4,19.7*,0.5,-25.5,-2.0,-2.3,-2.5
CC(=O)N1CCCN(Cc2cn(-c3cc(C)ccc3C)nc2-c2ccccc2)CC1,101.0,4.6,-8.9,11.2,-2.7,2.6,·,·
O=C(CSc1nc2nc3c(cc2c(=O)n1-c1ccccc1)CCCC3)Nc1cccc2ccccc12,102.9,-1.7,19.2*,15.8,13.0,0.2,1.6,3.3
O=C(CSC1=NCCS1)N1CCCC1,87.2,-1.2,21.5*,-0.1,-4.3,-0.5,2.2,-1.6
Cc1ccc(C(=O)CCC(=O)Nc2ccc(C)cn2)cc1,114.8,0.5,-9.0,·,-9.6,-2.2,·,·
COc1cccc(CN2CCN(C(=S)NCc3ccc(Cl)cc3)CC2)c1,91.2,-5.2,3.9,-34.3,-3.0,-9.4,·,·
CN(Cc1ccccc1)S(=O)(=O)c1ccc(N2CCCC2=O)cc1,92.5,-0.9,-6.3,·,7.3,0.0,·,·
S=C(NCc1ccc(Cl)cc1)NCc1ccccn1,97.9,-0.8,-5.0,14.1,2.2,-4.4,·,·
COc1ccc(-c2cc3nc(C)c(CCC(=O)NCc4ccco4)c(C)n3n2)c(OC)c1,91.3,3.2,-6.8,-10.4,-6.2,4.3,·,·
CCCCCCCCCCCCCCCC[N+](C)(C)CCN(Cc1ccc(OC)cc1)c1ncccn1,91.4,0.9,30.0*,·,·,-4.2,-1.4,35.6*
CCOc1ccccc1NC(=O)C(OC(=O)c1ccc(CC)cc1)c1ccccc1 (stereo not given),103.7,2.1,19.2*,3.4,2.2,1.2,0.6,1.0
CCOc1ccc(OCc2cccc(C(=O)O)c2)cc1,140.8,1.1,20.2*,-2.5,-3.2,-10.7,3.1,2.2
Cc1cnnc2c1-c1nonc1CC2,102.1,1.0,-1.2,9.6,7.2,8.7,·,·
O=C(/C=C/c1ccccc1)NC(=S)N1CCSCC1,98.5,-1.4,-2.1,-3.2,4.3,-0.8,·,·
CC(=O)Cn1ncc(N(C)Cc2ccccc2)c(Cl)c1=O,105.1,-3.1,0.0,3.0,12.6,-4.8,·,·
O=C1CC2(CCCC2)CC(=O)N1CCCCN1CCN(c2ncccn2)CC1,104.3,3.3,23.3*,5.8,0.6,11.7,2.1,0.1
CCOC(=O)c1c(C)c(C(=O)NCc2cccs2)c(C)n1CC,108.6,-0.6,-0.3,-1.4,-3.0,7.0,·,·
CCN(CC)c1ccc(NC(=O)Cn2c(C(C)NC(=O)c3ccccc3)nc3ccccc32)cc1 (stereo not given),86.5,-80.0,18.6*,31.9,7.8,0.5,-3.4,-3.0
Cc1ccc(C(=O)N2CC(C)OC(C)C2)cc1S(=O)(=O)N1CCCCC1 (stereo not given),76.9,0.3,0.7,·,-0.8,-1.9,·,·
SMILES,Yeast superoxide,V-ATPase pH,PKA-R2B activ,PolyA inh,JMJD2C inh,PKA-R1A activ,R2B FP artifact,PKA-R2B confirm
CCC(=O)Oc1ccc2c(c1)O/C(=C\c1ccco1)C2=O,108.9,0.3,·,3.9,-39.6,·,·,·
CCc1ccc(S(=O)(=O)Nc2cccc(-c3ccc4nnc(C)n4n3)c2)s1,91.3,-1.6,-13.3,6.5,-5.5,-11.8,·,·
CN(CCOc1ccccc1)CC(=O)Nc1ccc(Cl)cc1[N+](=O)[O-],109.8,2.8,20.7*,11.8,-3.7,-2.2,-1.9,-2.9
Cc1ccc(/C=N/NC(=O)c2nnn(-c3nonc3N)c2CSc2ccccc2)cc1,80.9,-0.9,-12.2,-22.2,-1.2,-10.8,·,·
CC1=[N+](C)c2ccc3ccccc3c2C1(C)C,102.3,-0.8,18.7*,-5.2,-8.6,13.8,7.0,12.1
COc1cc(=O)[nH]c(SCC(=O)Nc2nc3c(s2)CCCC3)n1,98.0,0.4,-4.6,-3.1,13.7,-2.4,·,·
Cc1ccc2nc(SCC(=O)O)nc(C)c2c1,96.1,-0.6,20.2*,-3.3,8.2,6.9,2.5,2.0
COc1ccc(CN(CCN(C)C)c2ccccn2)cc1,98.6,-0.7,-0.8,29.4,-6.5,-15.0,·,·
C=CCNC(=O)c1onc(CSc2ccncc2)c1C(=O)NCC=C,97.1,-7.1,22.4*,2.6,-0.4,-9.4,2.9,0.0
COC(=O)c1ccc(N2CCN(S(=O)(=O)c3c(C)cc(C)cc3C)CC2)c([N+](=O)[O-])c1,102.3,3.8,18.5*,11.2,11.5,-14.0,-5.1,-4.7
O=C(O)C1(C(=O)O)CCC1,111.9,-1.4,+,·,·,i,i,i
Cn1c(=O)c(C(=O)NNC(=O)c2ccccc2Br)c(O)c2ccccc21,94.0,-2.1,15.8,8.6,-3.7,-1.2,·,·
O=C(N/N=C/c1cc(O)ccc1[N+](=O)[O-])c1ccc2c(c1)OCCO2,119.5,9.6,19.5*,-15.5,2.8,-1.1,5.3,-0.1
CN1CCN(C(=O)/C(=C/c2ccc(N(C)C)cc2)NC(=O)c2ccccc2)CC1,105.7,2.0,20.3*,4.3,9.6,-8.8,6.3,3.6
Cc1cc(C)cc(NC(=O)CN2CCN(c3ccccn3)CC2)c1,89.4,-0.2,-7.8,1.6,-9.4,-2.3,·,·
COc1cc(C(=O)NC2CCN(CC(=O)NC3CCCCC3C)CC2)cc(OC)c1OC (stereo not given),99.5,-5.1,18.4*,10.0,-5.6,-3.7,5.1,1.7
CC(C)OC(=O)CSc1nnc(-c2ccc(C(C)(C)C)cc2)n1N,94.9,6.5,19.1*,-0.5,-0.1,-0.4,-1.4,3.3
